The values that follow come from PubChem BioAssay AID2149 (The Scripps Research Institute Molecular Screening Center, 2009).

The term inhibition denotes the relative decrease from the control value, in per cent.

Screen size: about 2,400 compounds; about 1,800 (75%) were called active. So high a share suggests a set chosen from earlier hits. A selection follows. A number with no mark means an inactive call.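 The calls were made as follows: active = inhibition above the primary screen limit, the mean inhibition of all tested compounds plus 3 SD (cut at about 25% in these data); inactive = the rest.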

The assay relates to tRNA 2'-phosphotransferase TPT1 [Candida albicans SC5314]. Kind of assay: tRNA 2'-phosphotransferase enzyme inhibition – biochemical, fluorescence polarization, triplicate, confirmation (AID 2149). The following applies: recombinant caTPT1, fluorescence polarization, RNase T1 coupled; at 5 µM; hits give high values. On the technique in general: Polarisation of emitted light reports the rotation of a fluorescent probe.
As to `COc1ccc(N2C(=O)/C(=C/c3ccco3)C(=O)NC2=S)cc1`, the inhibition was 27.9% (active).

Regarding `O=C1NC(=O)N(Cc2ccco2)C(=O)/C1=C\c1ccc(-c2ccc(F)cc2)o1`, the inhibition was 11.4%.

For the compound `CC(C)n1c(=O)c(C=Nc2ccc(Br)cc2)c(O)n(Cc2ccco2)c1=O`, the inhibition was 17.1%.

On to `O=C1NC(=O)N(Cc2ccco2)C(=O)/C1=C\c1cccn1CCOc1ccccc1`, for which the inhibition was 6.57%.

Turning to `COc1ccccc1N=Nc1c(O)[nH]c(=S)[nH]c1=O`, the inhibition was 64.9% (active).

With `CCCCC(=O)N/N=C/c1c(O)n(CC)c(=S)n(CC)c1=O`, the inhibition is 98.8% (active).

Consider `CCN1C(=O)C(=Cc2c(C)n(CC(=O)NCC3CCCO3)c3ccccc23)C(=O)N(CC)C1=S` (centres undefined), for which the inhibition was 18.6%.

Consider `O=C1CC(=O)N(Cc2ccccc2)C(=O)N1CCCCCCN1C(=O)CC(=O)N(Cc2ccccc2)C1=O`, for which the inhibition is 25.7% (active).

`CC/C(=N\NC(=O)c1ccccc1O)c1c(O)n(Cc2ccccc2)c(=O)[nH]c1=O`: the inhibition was 21.9%.
